Test results taken from PubChem BioAssay AID1159580 (chemical genetic matrix, 2015).
Values joined by “and” are separate entries in the source; they are usually repeats but may differ in a detail not shown here. Identical values can stand only once. Among all 5,500 compounds or so, about 2,000 (36%) were called active. Another 18% or so got no clear call; they are omitted. No stated cut-off is given here; in the data, active means normalized growth mostly below about 0.91 (no sharp cut-off); inconclusive means no clear call, values can overlap the other calls; inactive means mostly above about 0.92. The list shows a part of the results.

Experiment: chemical genetic growth profiling, strain panel (AID 1159580);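 further: tested at 20 µM; growth read once vehicle control cultures reached saturation at 30 °C; 1 = growth at the plate median or of vehicle wells; lower values mean less growth of the strain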
Details: S. cerevisiae deletion strains, growth OD

Measured: normalized growth

CC(C)(C)NCC(O)c1ccccc1Cl (stereo unspecified)
inactive: locus YAL013W, strain DEP1, hits give low values 0.993 | locus YAL021C, strain ccr4, hits give low values 1.01 | locus YAL026C, strain drs2, hits give low values 1.01 | locus YAL030W, strain snc1, hits give low values 0.979 | locus YAL040C, strain CLN3, hits give low values 0.966 | locus YBL061C, strain skt5, hits give low values 0.991 | locus YBR009C, strain hhf1, hits give low values 0.972 | locus YBR021W, strain FUR4, hits give low values 0.98 | locus YBR023C, strain chs3, hits give low values 0.993 | locus YBR171W, strain sec66, hits give low values 0.989 | locus YBR229C, strain ROT2, hits give low values 0.95 | locus YBR231C, strain swc5, hits give low values 0.989 | locus YBR279W, strain paf1, hits give low values 1 | locus YCL011C, strain gbp2, hits give low values 0.995 | locus YCL016C, strain dcc1, hits give low values 0.988 | locus YCL029C, strain bik1, hits give low values 0.978 | locus YCL061C, strain MRC1 (second series), hits give low values 1.01 | locus YCL061C, strain MRC1, hits give low values 0.992 | locus YCL069W, strain vba3, hits give low values 0.991 | locus YCR088W, strain abp1, hits give low values 0.99 | locus YDL005C, strain med2, hits give low values 1.01 | locus YDL035C, strain GPR1, hits give low values 0.947 | locus YDL040C, strain nat1, hits give low values 0.979 | locus YDL074C, strain BRE1, hits give low values 1.01 | locus YDL101C, strain DUN1, hits give low values 0.987 | locus YDL134C, strain PPH21, hits give low values 0.98 | locus YDL185W, strain tfp1, hits give low values 0.991 | locus YDL192W, strain arf1, hits give low values 0.973 | locus YDR001C, strain nth1, hits give low values 0.978 | locus YDR069C, strain doa4, hits give low values 0.988 | locus YDR101C, strain arx1, hits give low values 0.992 | locus YDR137W, strain rgp1, hits give low values 1.01 | locus YDR150W, strain NUM1, hits give low values 0.976 and 1.01 | locus YDR159W, strain sac3, hits give low values 0.939 | locus YDR162C, strain NBP2, hits give low values 0.979 | locus YDR195W, strain ref2 0.959 | locus YDR297W, strain sur2, hits give low values 1.01 | locus YDR318W, strain mcm21, hits give low values 1 | locus YDR334W, strain swr1, hits give low values 0.996 | locus YDR335W, strain msn5, hits give low values 0.991 | locus YDR363W, strain ESC2, hits give low values 0.999 | locus YDR388W, hits give low values 0.991 | locus YDR392W, strain spt3, hits give low values 0.831 | locus YDR502C, strain sam2, hits give low values 0.965 | locus YEL003W, strain gim4, hits give low values 0.996 | locus YEL037C, strain rad23, hits give low values 0.994 | locus YEL061C, strain CIN8 (second series), hits give low values 0.987 | locus YEL061C, strain CIN8, hits give low values 0.985 | locus YER002W, strain NOP16, hits give low values 0.988 | locus YER015W, strain faa2, hits give low values 0.995 | locus YER016W, strain bim1, hits give low values 0.989 | locus YER110C, hits give low values 0.966 | locus YER111C, strain swi4, hits give low values 0.992 | locus YER155C, strain BEM2 (second series), hits give low values 0.958 | locus YER155C, strain BEM2, hits give low values 1 | locus YER167W, strain BCK2, hits give low values 0.957 | locus YFR010W, strain ubp6, hits give low values 1 | locus YGL078C, strain dbp3, hits give low values 0.982 | locus YGL086W, strain mad1, hits give low values 0.978 | locus YGL167C, strain pmr1, hits give low values 0.989 | locus YGL173C, strain kem1, hits give low values 1.01 | locus YGL227W, strain vid30, hits give low values 0.988 | locus YGL240W, strain doc1, hits give low values 0.981 | locus YGL248W, strain PDE1, hits give low values 0.984 | locus YGL253W, strain hxk2, hits give low values 0.994 | locus YGR078C, strain PAC10, hits give low values 1.01 and 1.02 | locus YGR135W, strain pre9, hits give low values 0.979 | locus YGR229C, strain SMI1, hits give low values 1.01 and 1.03 | locus YGR252W, strain gcn5, hits give low values 0.898 | locus YHR013C, strain ard1, hits give low values 0.952 | locus YHR027C, strain rpn1, hits give low values 0.996 | locus YHR030C, strain SLT2, hits give low values 0.992 and 0.981 | locus YHR079C, strain IRE1 (second series), hits give low values 1 | locus YHR079C, strain IRE1, hits give low values 0.977 | locus YHR094C, strain hxt1, hits give low values 0.991 | locus YHR129C, strain ARP1, hits give low values 0.997 | locus YHR142W, strain chs7, hits give low values 1.02 | locus YHR200W, strain rpn10, hits give low values 1.01 | locus YIL066C, strain RNR3, hits give low values 0.978 | locus YIL073C, strain SPO22, hits give low values 0.972 | locus YIL125W, strain kgd1, hits give low values 0.989 | locus YIR030C, strain dcg1, hits give low values 0.983 | locus YJL092W, strain hpr5, hits give low values 0.997 | locus YJL095W, strain BCK1 (second series), hits give low values 0.996 | locus YJL095W, strain BCK1, hits give low values 1.02 and 0.99 | locus YJL115W, strain asf1, hits give low values 0.987 | locus YJL129C, strain trk1, hits give low values 1 | locus YJL134W, strain LCB3, hits give low values 0.981 | locus YJL154C, strain vps35, hits give low values 0.989 | locus YJL164C, strain tpk1, hits give low values 1.01 | locus YJL166W, strain qcr8, hits give low values 0.987 | locus YJL168C, strain set2, hits give low values 0.995 | locus YJL187C, strain SWE1 (second series), hits give low values 0.994 | locus YJL187C, strain SWE1, hits give low values 0.997 | locus YJR043C, strain POL32, hits give low values 1.03 | locus YJR066W, strain TOR1, hits give low values 0.921
